Data as given in the supplement of paper PMC10338343.
± gives the standard deviation.

test system: MILI (PIWIL2) piRISC loaded with piRNA #1 (26 nt); test: pre-steady-state target cleavage rate (min^-1); guide: piRNA #1 5'p-UGAGGUAGUAGGUUGUAUAGUAUCCA; MIWI and MILI are mouse PIWI proteins and EfPiwi is from a freshwater sponge; tags in brackets are library labels; higher = faster piRNA-guided slicing of the target; settings: auxiliary factor: 500 nM mouse GTSF1
Method in brief: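 Active affinity-purified piRISC (1 nM) loaded with one synthetic guide was mixed with a transcribed, DNA-blocked target RNA library (0.1 nM), with or without 500 nM GTSF1 partner protein, in HEPES–potassium acetate buffer at 33 °C for 0–8 or 0–960 min. Uncleaved targets were sequenced, normalised to depth and to weakly complementary targets, and pooled across three trials, with k3 capped at 0.0001 min^-1. The pre-steady-state cleavage rate was determined with a burst-and-steady-state fit.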

Compared with GGAGACGAUACUAUACACCUACUACCUCA, GGAGACCAUACUAUCAACCUACUACCUCA is higher in “pre-steady-state target cleavage rate” value: 0.0294 ± 0.0067 for the first, 0.199 ± 0.022 for the second.

First: GGAGACGAUUCUAUACAUCCUACUACCUCA
Second: GGAGAGGAUACUAUACAACCUACAACCACA
The “pre-steady-state target cleavage rate” value of the first is higher: 0.267 ± 0.018 for the first, 0.00451 ± 0.0037 for the second.

First: GGAGAGGAUACUUUACAACCUACAACCUCA
Second: GGAGACGAUACUAUACAAGCUACUACCUGA
The “pre-steady-state target cleavage rate” value of the first is lower: 0.11 ± 0.016 for the first, 0.202 ± 0.022 for the second.

Going from GGAGAGCAUACUAUUCAACCUACUACCUCA to GGAGACCAUACUAUACAUCGUACUACCUCA, the “pre-steady-state target cleavage rate” value falls from 0.217 ± 0.017 to 0.0535 ± 0.0071.

Going from GGAGACGAUACUAUACAACGUACUUCCUCA to GGAGACGAUACUAUACAACCUUCUACCACA, the “pre-steady-state target cleavage rate” value falls from 0.0234 ± 0.0059 to 0.00864 ± 0.0028.

Going from GGAGACGAUACUAUACAACCUACUACGCUCA to GGAGACCUUACAAUACAUCCUACUACCUCA, the “pre-steady-state target cleavage rate” value rises from 0.19 ± 0.02 to 0.232 ± 0.021.

Going from GGAGAGGAUACUAUACAUCCUACUACCUGA to GGAGACCAUGCUAUACAACCUACUACCUCA, the “pre-steady-state target cleavage rate” value rises from 0.00529 ± 0.0032 to 0.145 ± 0.023.

Compared with GGAGUGCAUACUAUACAUCCUACUACCUCA, GGAGUGGAUACUAUACAACCUACUAUCCUCA is lower in “pre-steady-state target cleavage rate” value: 0.313 ± 0.015 for the first, 0.05 ± 0.0077 for the second.

Compared with GGAGACCUUACUAUACAACCUACUACCCUCA, GGAGACCUAACUAUACAACGUACUACCUCA is lower in “pre-steady-state target cleavage rate” value: 0.17 ± 0.019 for the first, 0.0137 ± 0.0057 for the second.

Compared with GGAGUGGAUACUUUACAACGUACUACCUCA, GGAGACGAUAGUAUACAUCCUACUACCUCA is higher in “pre-steady-state target cleavage rate” value: 0.0295 ± 0.0029 for the first, 0.232 ± 0.016 for the second.

Compared with GGAGAGGAUACAAUACUACCUACUACCUCA, GGAGACCAUACUAUACAACCUACUUCCACA is lower in “pre-steady-state target cleavage rate” value: 0.154 ± 0.013 for the first, 0.0785 ± 0.018 for the second.

Compared with GGAGUGGAUUCUAUACAUCCUACUACCUCA, GGAGAGGAUACUAUACAACACUACUACCUCA is lower in “pre-steady-state target cleavage rate” value: 0.299 ± 0.013 for the first, 0.00372 ± 0.0023 for the second.

GGAGACGAUACCAUACAACCUACUACCUCA and GGAGACCUUACUAUACAUCCUACUACCUGA are within error of each other in “pre-steady-state target cleavage rate” value: 0.236 ± 0.027 for the first, 0.195 ± 0.033 for the second.

Compared with GGAGACCAUACUAUACAACCUACUACCAGA, GGAGAGUGAUACUAUACAACCUACUACCUCA is higher in “pre-steady-state target cleavage rate” value: 0.169 ± 0.027 for the first, 0.227 ± 0.016 for the second.

Going from GGAGAGGAUACUAUACAUCCUACAACCUCA to GGAGACCUAUCUAUACAACCUACUACCUACA, the “pre-steady-state target cleavage rate” value falls from 0.125 ± 0.024 to 0.0858 ± 0.015.

First: GGAGACCAACUAUACAACCUACUACCUCA
Second: GGAGUGCAUACUAUACAACCUACAACCUCA
The “pre-steady-state target cleavage rate” value of the first is higher: 0.224 ± 0.021 for the first, 0.0916 ± 0.01 for the second.

Compared with GGAGACCUAUCUAUACAUCCUACUACCUCA, GGAGACGAUACUAUACAACCUAACUACCUCA is lower in “pre-steady-state target cleavage rate” value: 0.182 ± 0.018 for the first, 0.0232 ± 0.0036 for the second.

Going from GGAGACCAUACUAUACAACCUACUUCCUCA to GGAGACCAUACUAUACAACCUGCUACCUCA, the “pre-steady-state target cleavage rate” value falls from 0.114 ± 0.018 to 0.0337 ± 0.0076.

Compared with GGAGAGGAGUACUAUACAACCUACUACCUCA, GGAGAUGAUACUAUACAACCUACUACCUCA is higher in “pre-steady-state target cleavage rate” value: 0.0702 ± 0.0063 for the first, 0.198 ± 0.013 for the second.

Compared with GGAGAGGAAUACUAUACAACCUACUACCUCA, GGAGUGGAAACUAUACAACCUUCUACCUCA is lower in “pre-steady-state target cleavage rate” value: 0.172 ± 0.0098 for the first, 0.00517 ± 0.0028 for the second.
